In PubChem BioAssay (Tox21):
Records with an inconclusive call do not appear. Where a call stands in place of a potency, no number is given. The source made the active and inactive calls. The call rests on the fitted dose curve; in most records, active means well fitted cell-killing curve with a large enough effect in the repeat runs; inconclusive means weak or mixed curves; inactive means flat fitted curve, though single readings scatter.

experiment: qHTS RealTime-Glo MT Cell Viability Assay in HepG2 cells - 24 hour (AID 1224867); conditions: RealTime-Glo luminescence; series mostly up to 76.8 µM; further: nearly all actives have a fitted effect of over 50% in size
Method in brief: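 Tox21 10K library screened in qHTS format on HepG2 cells carrying RealTime-Glo reagents. Compounds were added after a 5 h preincubation, and the luminescent signal from continuous culture was measured repeatedly during 40 h treatment.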
Potency means the concentration at half of the fitted maximal effect.

Q: With CCC(C)COC(C)=O (configuration not stated) as the compound, how does the Potency read?
A: The Potency was “inactive”.

Q: For CN(C)CCC=C1c2ccccc2C=Cc2ccccc21, which Potency is on record?
A: Its Potency is “inactive”.

Q: Which Potency does the source give for C1COC1 here?
A: Its Potency is “inactive”.

Q: With O=Cc1c2ccccc2c(Cl)c2ccccc12 as the compound, how does the Potency read?
A: The Potency was “inactive”.

Q: For CC(C)(O)c1ccc(CNC(=O)c2cccnc2Oc2ccc3nonc3c2)cc1, which Potency is on record?
A: Its Potency is “inactive”.

Q: Which Potency does the source give for COc1ccccc1Oc1c(NS(=O)(=O)c2ccc(C(C)(C)C)cc2)nc(-c2ncccn2)nc1OCCO here?
A: The Potency was “inactive”.

Q: With C=COCC(C)C as the compound, how does the Potency read?
A: The Potency was “inactive”.

Q: For C[C@@H]1CN(CCCn2c3ccccc3c3ccccc32)C[C@H](C)N1, which Potency is on record?
A: The Potency was 23.9 µM (active).

Q: For C[C@]1(Cn2ccnn2)[C@H](C(=O)O)N2C(=O)C[C@H]2S1(=O)=O, which Potency is on record?
A: The Potency was “inactive”.

Q: Which Potency does the source give for Cc1cc(C)cc(N)c1 here?
A: Its Potency is “inactive”.

Q: With CC1CC(OC(=O)C(O)c2ccccc2)CC(C)(C)N1C (configuration not stated) as the compound, how does the Potency read?
A: Its Potency is “inactive”.

Q: For O=C(O)c1cccc(-c2noc(-c3ccccc3F)n2)c1, which Potency is on record?
A: The Potency was “inactive”.

Q: For CCCCN(CCCC)C(C(N)=O)c1ccc(OC)cc1 (configuration not stated), which Potency is on record?
A: The Potency was “inactive”.

Q: With CC1=C(CC=O)C(C)(C)CCC1 as the compound, how does the Potency read?
A: Its Potency is “inactive”.

Q: Which Potency does the source give for COC(=O)C1=C(C)NC(C)=C(C(=O)O[C@@H]2CCCN(Cc3ccccc3)C2)[C@@H]1c1cccc([N+](=O)[O-])c1 here?
A: Its Potency is “inactive”.

Q: For CC(C)=CCC/C(C)=C/CC/C(C)=C/CCC(=O)OC/C=C(\C)CCC=C(C)C, which Potency is on record?
A: Its Potency is “inactive”.

Q: With CC[N+](CC)(CCNC(=O)C(=O)NCC[N+](CC)(CC)Cc1ccccc1Cl)Cc1ccccc1Cl as the compound, how does the Potency read?
A: The Potency was “inactive”.

Q: With Cc1cscn1 as the compound, how does the Potency read?
A: Its Potency is “inactive”.

Q: With CC(C)c1nc(CN(C)C(=O)N[C@H](C(=O)N[C@@H](Cc2ccccc2)C[C@H](O)[C@H](Cc2ccccc2)NC(=O)OCc2cncs2)C(C)C)cs1 as the compound, how does the Potency read?
A: The Potency was “inactive”.

Q: For CN1C(=O)OC(C)(C)C1=O, which Potency is on record?
A: Its Potency is “inactive”.

Q: With CC(C)C(O)(c1ccc(OC(F)(F)F)cc1)c1cncnc1 (configuration not stated) as the compound, how does the Potency read?
A: Its Potency is “inactive”.

Q: Which Potency does the source give for Cc1cccc(N(C)C(=S)Oc2ccc3c(c2)CCC3)c1 here?
A: Its Potency is “inactive”.

Q: Which Potency does the source give for NC1[C@H]2CN(c3nc4c(cc3F)c(=O)c(C(=O)O)cn4-c3ccc(F)cc3F)C[C@@H]12 (some centres not stated) here?
A: Its Potency is “inactive”.

Q: Which Potency does the source give for CCCCCCCCCCCCCCN(CCO)CCO here?
A: The Potency was 21.9 µM (active).

Q: Which Potency does the source give for O=C(O)CCc1nc(-c2ccccc2)c(-c2ccccc2)o1 here?
A: The Potency was “inactive”.

Q: With CC=C(Cl)Cl as the compound, how does the Potency read?
A: The Potency was “inactive”.

Q: Which Potency does the source give for CCCCC(CC)COP(=O)(O)O (configuration not stated) here?
A: The Potency was “inactive”.

Q: For C1C[C@@H]2[C@H]3CC[C@H](C3)[C@@H]2C1, which Potency is on record?
A: Its Potency is “inactive”.

Q: Which Potency does the source give for CCOc1ccc(Cc2nccc3cc(OCC)c(OCC)cc23)cc1OCC here?
A: The Potency was 12 µM (active).

Q: For CC/C=C1/OC(=O)c2ccccc21, which Potency is on record?
A: The Potency was “inactive”.

Q: With CNC(=O)c1cnn(-c2nc(N)c3ncn([C@@H]4O[C@H](CO)[C@@H](O)[C@H]4O)c3n2)c1 as the compound, how does the Potency read?
A: Its Potency is “inactive”.

Q: For COc1cc(C(=O)NCCCCCC(=O)O)cc(OC)c1OC, which Potency is on record?
A: Its Potency is “inactive”.

Q: With CN1CCCN=C1COC(=O)C(O)(c1ccccc1)C1CCCCC1 (configuration not stated) as the compound, how does the Potency read?
A: The Potency was “inactive”.

Q: For CCCCCC[C@@H](O)C/C=C\CCCCCCCC(=O)O, which Potency is on record?
A: The Potency was “inactive”.

Q: Which Potency does the source give for COc1ncnc(NS(=O)(=O)c2ccc(N)cc2)c1OC here?
A: The Potency was “inactive”.

Q: For CCOC(=O)c1ccc(OCCN2C[C@H](O)[C@@H](O)[C@H](O)[C@H]2CO)cc1, which Potency is on record?
A: The Potency was “inactive”.

Q: For CC(CCC(=O)O)C(=O)O (configuration not stated), which Potency is on record?
A: The Potency was “inactive”.
